The list is not random: actives were taken first. Their share in the collection is about 3.1%.
MEKK3 PB1 HTS: modulators of MEKK3-MEK5 PB1 binding, primary screen, biochemical, wildtype MEKK3, multiplex bead flow cytometry, Alexa488-MEK5; Mitogen-activated protein kinase kinase kinase 3 (Homo sapiens), Q99759; bead-based flow cytometry, Alexa488-MEK5 binding to MEKK3; actives lie on both sides; 0 = blocked by unlabeled MEK5, 100 = vehicle; binding response (% of control), % at 10 µM; 1.4% of 290,000 active;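 active means binding response more than 3 SD above or below the average of its plate-row segment, actives on both sides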;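 further: Alexa488 bead fluorescence after subtracting the streptavidin-only scavenger bead signal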
ATG4B inh: ATG4B protease inhibitors, primary screen, biochemical, fluorescence, uHTS. Cysteine protease ATG4B (Homo sapiens), Q9Y4P1. ATG4B cleavage of LC3-PLA2, NBD-HPC fluorescence, 1 h. inhibition, % at 8.33 µM. 0.51% of 340,000 active; in the data active means inhibition above about 40%
Target sequence (Q9Y4P1 whole entry, looked up): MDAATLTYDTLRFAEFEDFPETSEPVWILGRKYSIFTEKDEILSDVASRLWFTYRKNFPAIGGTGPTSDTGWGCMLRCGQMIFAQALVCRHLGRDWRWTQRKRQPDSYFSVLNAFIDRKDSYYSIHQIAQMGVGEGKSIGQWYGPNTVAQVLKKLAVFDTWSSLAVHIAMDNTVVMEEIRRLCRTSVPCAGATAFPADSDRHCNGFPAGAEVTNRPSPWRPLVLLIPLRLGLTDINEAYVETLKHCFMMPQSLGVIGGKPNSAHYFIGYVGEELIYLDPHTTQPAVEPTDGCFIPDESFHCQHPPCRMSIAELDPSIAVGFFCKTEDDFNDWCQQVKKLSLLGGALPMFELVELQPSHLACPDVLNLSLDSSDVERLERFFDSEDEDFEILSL
MEKK2wt PB1 HTS: modulators of MEK5 binding to wildtype MEKK2, primary screen, biochemical, multiplex bead flow cytometry, Alexa488-MEK5; binding response (% of control), % at 10 µM; Alexa488-MEK5 binding to MEKK2 WT; actives lie on both sides; 1.1% of 290,000 active; AID 1531, 2009; Mitogen-activated protein kinase kinase kinase 2 (Homo sapiens), Q9Y2U5; in the data active means binding response below about 67% or above about 130%
PREPL inhibitor: PREPL enzyme inhibitors, primary screen, biochemical, fluorescence polarization; recombinant PREPL, fluorescence polarization activity-based probe; inhibition, % at 5.96 µM; 0.68% of 320,000 active; AID 2751, 2010; in the data active means inhibition above about 43%;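 further: 0% = enzyme with DMSO and 100% = wells lacking enzyme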
UBC13 polyUb: UBC13 polyubiquitin chain formation inhibitors, primary screen, biochemical, TR-FRET, uHTS | AID 485273, 2010 | 0.47% of 330,000 active | Ubiquitin-conjugating enzyme E2 N (Homo sapiens), P61088 | inhibition, % at 20 µM; in the data active means inhibition above about 45%, passing the limit was not always enough
Target sequence (P61088 whole entry, looked up): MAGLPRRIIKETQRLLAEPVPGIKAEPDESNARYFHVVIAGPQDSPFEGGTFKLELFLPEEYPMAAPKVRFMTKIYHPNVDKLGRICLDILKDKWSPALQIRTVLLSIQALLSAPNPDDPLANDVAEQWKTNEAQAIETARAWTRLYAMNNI
MEKK2 mut-MEK5: MEK5 binding signal on mutant MEKK2 PB1, primary screen, biochemical, multiplex bead flow cytometry, Alexa488-MEK5; 0.35% of 290,000 active; AID 1530, 2009; Alexa488-MEK5 binding to MEKK2 mutant; percent response, % at 10 µM; in the data active means percent response above about 24%, passing the limit was not always enough
* marks the source's active call; other numbers are inactive results; i = inactive; ? = inconclusive; · = not tested or not shown; [ ] = remark or other dose.

SMILES | MEKK3 PB1 HTS | ATG4B inh | MEKK2wt PB1 HTS | PREPL inhibitor | UBC13 polyUb | MEKK2 mut-MEK5
Cc1nc(-c2ccccc2)sc1C1(C)CC(c2cccc(F)c2)=NO1 (stereo unspecified) | 92 | -2 | 94 | -18 | -2 | -5
O=C(CSc1ccc(-c2nc3ccccc3[nH]2)cn1)Nc1ccc2c(c1)OCCO2 | 102 | -4 | 104 | -5 | 0 | 0
COc1ccccc1CNC(=O)COC(=O)Cc1ccc(Cl)cc1 | 107 | -2 | 115 | -8 | -15 | 13
Cc1cc(=O)oc2cc(OC(C)C(=O)Nc3ccc(N4CCCCC4)cc3)ccc12 (stereo unspecified) | 98 | 0 | -1.0* | -4 | -12 | 5
O=C(CSc1nnc(COc2ccccc2)n1Cc1ccco1)c1ccc(F)cc1 | 103 | 12 | 102 | -22 | 9 | 2
COc1ccc(C2(C(=O)NCCc3ccccc3)CCCC2)cc1OC | 96 | -3 | 97 | 0 | 1 | -2
CC[n+]1c(/C=C/c2ccc(N(C)C)cc2)ccc2ccccc21 | 95 | 11 | 4.0* | -2 | · | 34
O=C(O)c1c(NC(=O)N2CCOCC2)sc2c1CCCC2 | 110 | -2 | 113 | -4 | 2 | 12
O=C(N/N=C/c1cccc([N+](=O)[O-])c1)c1cc[n+](CCO)cc1 | 93 | 5 | 103 | 23 | 1 | 8
Cc1onc(-c2c(F)cccc2Cl)c1C(=O)N1CCN(c2ncc(Br)cn2)CC1 | ? | -9 | ? | -31 | 0 | -39
COc1ccc(Cn2c(SCC#N)nc3ccc(N4CCOCC4)cc3c2=O)cc1 | 104 | -2 | 102 | 71* | -8 | 3
N#Cc1ccc(CN2CCN(CC(=O)NCCc3ccc(Cl)cc3Cl)CC2)cc1 | 103 | -8 | 151* | 22 | 12 | 28*
O=C(Nc1ccnn1C1CCN(Cc2ccccc2F)CC1)C1CCCC1 | 102 | 14 | 111 | -2 | -4 | 6
Cn1cc(S(=O)(=O)NCc2ccc(Cl)cc2)c(=O)n(C)c1=O | 87 | 4 | 95 | -15 | 0 | -19
COc1nccc(Nc2ccccc2)c1C#N | 101 | -7 | 101 | 2 | 15 | 0
O=C(N/N=C/c1ccc2c(c1)OCO2)C(=O)Nc1ccccc1Cl | 100 | 2 | 103 | · | 10 | 4
O=S(=O)(/N=S1\CC=CCN1S(=O)(=O)c1ccccc1)c1ccccc1 (stereo unspecified) | · | -11 | · | · | · | ·
Cc1ccc(NC2=C/C(=N/S(=O)(=O)c3cccs3)c3ccccc3C2=O)cc1 | 83 | 8 | 84 | 5 | -70 | -1
COc1cc(SC)ccc1C(=O)N1CCN(c2ccccc2)CC1 | 106 | -4 | 92 | 16 | -1 | -11
Oc1ccccc1NCC(O)Cn1ccc2ccccc21 (stereo unspecified) | 95 | -2 | 90 | 45* | -7 | -3
O=S(=O)(Nc1ccc(N2CCCCC2)cc1)c1ccc(F)cc1F | 111 | -8 | -10* | -1 | -7 | 16
Cc1ccc(C(C)C)c(OCc2nn(CC(=O)c3ccc(OC(F)F)cc3)c3[n+]2CCCCC3)c1 | 114 | 6 | 217* | 29 | 44 | 47
O=C(Cc1c(F)cccc1Cl)NNC(=S)Nc1ccc(S(=O)(=O)Nc2ncccn2)cc1 | 103 | 13 | 104 | 2 | -1 | 5
O=C(Nc1ccc(Nc2ccncc2)cc1)c1ccc(Nc2ccnc3ccc([N+](=O)[O-])cc23)cc1 | 61*[inhibitor] | 23 | 72*[inhibitor] | · | · | -13
O=c1[nH]c(=S)[nH]c(O)c1N=Nc1ccc(-c2ccccc2)cc1[N+](=O)[O-] | 96 | · | -4.0* | · | · | 3
SMILES | MEKK3 PB1 HTS | ATG4B inh | MEKK2wt PB1 HTS | PREPL inhibitor | UBC13 polyUb | MEKK2 mut-MEK5
COc1cc(CN2CCN(c3cccc(C)c3C)CC2)cc([N+](=O)[O-])c1O | 91 | 22 | 212* | 18 | -40 | 242*
COc1cc2c(cc1NC(=O)CN1C(=O)NC3(CCc4ccccc43)C1=O)oc1ccccc12 (stereo unspecified) | 112 | 22 | 10* | -13 | 4 | -4
OC(COc1ccc(Br)cc1)CN1CCC(Cc2ccccc2)CC1 (stereo unspecified) | 103 | 0 | 135* | -8 | 11 | 17
S=C(Nc1cc(Cl)cc(Cl)c1)NC1CCN(Cc2ccccc2)CC1 | 103 | 5 | 135* | · | 21 | 10
O=C1NC(=O)C2C1C(c1ccccc1)N1C3C(=O)NC(=O)C3C(c3ccccc3)N21 (stereo unspecified) | 100 | -4 | 106 | -4 | -1 | 5
CCC(=O)NC(c1cccs1)c1cc([N+](=O)[O-])c2cccnc2c1O (stereo unspecified) | 128* | -10 | 110 | 3 | -60 | 0
COc1cc(/C=C(/C(=O)O)c2ccc(-c3ccccc3)cc2)cc(OC)c1OC | 103 | 13 | 104 | 1 | 3 | 3
COC1OC(COCc2ccccc2)C(N)C(OCc2ccccc2)C1OCc1ccccc1 (stereo unspecified) | · | -7 | · | · | · | ·
O=C(c1cc(COc2ccc(F)cc2Cl)on1)N1CCSCC1 | 106 | 8 | 110 | 10 | -4 | 8
CCn1c(C)c(C)c2cc(C(=O)NCCCN3CCCCC3)ccc21 | 103 | -2 | 1.0* | 8 | 20 | 31*
Cc1ccccc1Nc1nc(N)c2ccccc2n1 | 161* | -2 | 173* | 0 | -8 | 28
Oc1ccc(Cl)cc1C1=NNC(c2ccc(Cl)cc2)C1 (stereo unspecified) | 135* | 35 | 107 | 4 | -7 | 0
COc1ccc(N=Cc2cc(Cc3ccccc3Cl)cc([N+](=O)[O-])c2O)cc1OC | 100 | 94* | 91 | 13 | -27 | -1
COc1ccc(CNC(=O)CCC(=O)Nc2nnc(CC(C)C)s2)cc1 | 101 | -3 | 97 | -11 | 2 | 4
CCC(=O)N1Cc2ccccc2-c2ccccc2C1=O | 103 | 41* | 98 | 1 | 1 | 1
Cc1cccc(/C=C2/Sc3ccc(C(=O)NCCCN4CCOCC4)cc3NC2=O)c1 | 107 | · | 149* | 4 | 37 | 25*
C#CCOCCOCCOCCNc1nc(N2CCN(C(=O)CCCCCCCCCCNC(=O)[C@H]([C@@H](C)CC)n3cc(CCCCN=C(N)N)nn3)CC2)nc(N2CCN(C(=O)CCCCCCCCCCNC(=O)[C@H]([C@@H](C)CC)n3cc(CCCCN=C(N)N)nn3)CC2)n1 | · | · | · | 68* | 126* | ·
CCn1c2ccccc2c2cc(NC(=O)c3ccc(=O)oc3)ccc21 | 98 | 9 | 91 | 71* | -25 | -5

Bioassay records as filed in PubChem.
